Residues, ends and D or L forms follow the SMILES beside them.
Assays:
Settings in all cases: Compound concentration 20.0 uM
[1] = biological target: Tyrosine-protein kinase ABL1 (Homo sapiens) (UniProt P00519)
[2] = biological target: Bromodomain-containing protein 4 (Homo sapiens) (UniProt O60885)
[3] = biological target: Cyclin-dependent kinase 2 (Homo sapiens) (UniProt P24941)
[4] = biological target: Casein kinase I isoform delta (Homo sapiens) (UniProt P48730)
[5] = biological target: Glycogen synthase kinase-3 beta (Homo sapiens) (UniProt P49841)
Sequence of Glycogen synthase kinase-3 beta (Homo sapiens) (P49841 whole entry, looked up): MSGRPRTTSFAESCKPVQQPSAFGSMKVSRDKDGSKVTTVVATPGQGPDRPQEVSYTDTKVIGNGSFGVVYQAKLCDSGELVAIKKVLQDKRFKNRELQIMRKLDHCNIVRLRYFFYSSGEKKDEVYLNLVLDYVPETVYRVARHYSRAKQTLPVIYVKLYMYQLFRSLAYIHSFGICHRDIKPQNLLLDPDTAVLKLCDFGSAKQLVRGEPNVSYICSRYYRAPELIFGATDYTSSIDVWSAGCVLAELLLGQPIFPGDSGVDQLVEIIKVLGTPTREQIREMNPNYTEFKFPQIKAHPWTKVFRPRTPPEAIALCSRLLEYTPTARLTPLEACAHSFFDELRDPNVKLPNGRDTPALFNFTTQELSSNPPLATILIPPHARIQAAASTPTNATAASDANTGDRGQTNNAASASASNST

[6] = biological target: Mitogen-activated protein kinase 1 (Homo sapiens) (UniProt P28482)
Sequence of Mitogen-activated protein kinase 1 (Homo sapiens) (P28482 whole entry): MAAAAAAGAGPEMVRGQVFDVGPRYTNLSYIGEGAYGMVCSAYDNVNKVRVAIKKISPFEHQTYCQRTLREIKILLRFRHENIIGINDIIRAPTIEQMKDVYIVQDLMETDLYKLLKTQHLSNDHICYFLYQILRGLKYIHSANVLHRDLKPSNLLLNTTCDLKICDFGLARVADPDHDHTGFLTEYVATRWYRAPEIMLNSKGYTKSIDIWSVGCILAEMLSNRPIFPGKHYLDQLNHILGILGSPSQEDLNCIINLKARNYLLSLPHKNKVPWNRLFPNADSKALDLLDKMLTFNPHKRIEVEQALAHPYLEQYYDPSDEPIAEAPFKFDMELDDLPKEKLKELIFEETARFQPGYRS

[7] = biological target: T1, Aurora kinase A (Homo sapiens) (UniProt O14965)
T1 sequence (whole entry): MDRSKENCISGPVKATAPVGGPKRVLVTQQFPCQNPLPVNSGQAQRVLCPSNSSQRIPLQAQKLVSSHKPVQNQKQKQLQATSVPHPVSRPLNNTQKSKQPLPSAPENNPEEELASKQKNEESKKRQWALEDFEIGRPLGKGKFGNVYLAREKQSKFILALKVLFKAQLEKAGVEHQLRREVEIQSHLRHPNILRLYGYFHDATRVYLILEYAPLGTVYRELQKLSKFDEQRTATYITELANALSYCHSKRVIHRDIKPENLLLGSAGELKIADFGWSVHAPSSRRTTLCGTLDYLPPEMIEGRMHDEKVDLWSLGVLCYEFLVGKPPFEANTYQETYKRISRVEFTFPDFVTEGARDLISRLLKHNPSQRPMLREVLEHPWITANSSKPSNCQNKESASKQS

[8] = biological target: T2, Transcription intermediary factor 1-alpha (Homo sapiens) (UniProt O15164)
T2 sequence (whole entry): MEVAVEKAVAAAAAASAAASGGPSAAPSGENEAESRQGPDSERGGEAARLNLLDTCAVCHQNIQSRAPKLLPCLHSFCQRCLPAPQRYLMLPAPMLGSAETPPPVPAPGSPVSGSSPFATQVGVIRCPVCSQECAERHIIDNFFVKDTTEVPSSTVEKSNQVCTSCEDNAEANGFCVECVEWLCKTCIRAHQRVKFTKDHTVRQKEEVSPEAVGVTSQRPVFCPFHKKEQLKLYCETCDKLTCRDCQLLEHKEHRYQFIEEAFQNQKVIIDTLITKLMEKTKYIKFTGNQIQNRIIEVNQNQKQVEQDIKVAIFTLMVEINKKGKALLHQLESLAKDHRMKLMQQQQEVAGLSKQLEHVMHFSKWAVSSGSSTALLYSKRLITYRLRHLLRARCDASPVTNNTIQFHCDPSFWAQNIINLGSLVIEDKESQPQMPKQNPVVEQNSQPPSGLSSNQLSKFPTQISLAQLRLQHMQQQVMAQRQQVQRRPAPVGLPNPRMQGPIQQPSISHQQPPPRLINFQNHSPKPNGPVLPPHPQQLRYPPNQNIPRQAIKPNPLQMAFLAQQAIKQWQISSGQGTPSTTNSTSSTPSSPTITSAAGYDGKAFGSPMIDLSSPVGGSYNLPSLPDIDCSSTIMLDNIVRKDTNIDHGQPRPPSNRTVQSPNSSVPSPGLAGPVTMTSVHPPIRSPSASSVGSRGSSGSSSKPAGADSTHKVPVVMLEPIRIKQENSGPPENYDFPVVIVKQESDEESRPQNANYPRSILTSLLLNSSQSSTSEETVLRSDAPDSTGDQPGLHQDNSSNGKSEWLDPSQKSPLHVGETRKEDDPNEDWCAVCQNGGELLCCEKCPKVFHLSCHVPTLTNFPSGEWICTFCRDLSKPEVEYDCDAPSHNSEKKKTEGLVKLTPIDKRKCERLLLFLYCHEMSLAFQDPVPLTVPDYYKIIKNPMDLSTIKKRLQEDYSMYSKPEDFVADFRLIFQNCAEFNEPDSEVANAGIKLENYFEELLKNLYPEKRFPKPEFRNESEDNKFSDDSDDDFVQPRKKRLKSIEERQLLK

Sequence of Casein kinase I isoform delta (Homo sapiens) (P48730 whole entry, looked up, canonical isoform): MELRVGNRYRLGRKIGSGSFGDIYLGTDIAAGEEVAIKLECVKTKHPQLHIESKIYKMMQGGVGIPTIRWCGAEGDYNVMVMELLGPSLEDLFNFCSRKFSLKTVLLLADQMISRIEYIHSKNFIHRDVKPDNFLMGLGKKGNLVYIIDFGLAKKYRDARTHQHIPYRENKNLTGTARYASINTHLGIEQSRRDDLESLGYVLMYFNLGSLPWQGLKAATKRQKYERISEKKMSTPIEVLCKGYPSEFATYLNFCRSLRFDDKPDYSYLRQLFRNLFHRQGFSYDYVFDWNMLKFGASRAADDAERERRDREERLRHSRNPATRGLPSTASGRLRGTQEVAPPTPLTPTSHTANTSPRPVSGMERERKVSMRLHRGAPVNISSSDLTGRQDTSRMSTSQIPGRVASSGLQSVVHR
Sequence of Tyrosine-protein kinase ABL1 (Homo sapiens) (P00519 whole entry): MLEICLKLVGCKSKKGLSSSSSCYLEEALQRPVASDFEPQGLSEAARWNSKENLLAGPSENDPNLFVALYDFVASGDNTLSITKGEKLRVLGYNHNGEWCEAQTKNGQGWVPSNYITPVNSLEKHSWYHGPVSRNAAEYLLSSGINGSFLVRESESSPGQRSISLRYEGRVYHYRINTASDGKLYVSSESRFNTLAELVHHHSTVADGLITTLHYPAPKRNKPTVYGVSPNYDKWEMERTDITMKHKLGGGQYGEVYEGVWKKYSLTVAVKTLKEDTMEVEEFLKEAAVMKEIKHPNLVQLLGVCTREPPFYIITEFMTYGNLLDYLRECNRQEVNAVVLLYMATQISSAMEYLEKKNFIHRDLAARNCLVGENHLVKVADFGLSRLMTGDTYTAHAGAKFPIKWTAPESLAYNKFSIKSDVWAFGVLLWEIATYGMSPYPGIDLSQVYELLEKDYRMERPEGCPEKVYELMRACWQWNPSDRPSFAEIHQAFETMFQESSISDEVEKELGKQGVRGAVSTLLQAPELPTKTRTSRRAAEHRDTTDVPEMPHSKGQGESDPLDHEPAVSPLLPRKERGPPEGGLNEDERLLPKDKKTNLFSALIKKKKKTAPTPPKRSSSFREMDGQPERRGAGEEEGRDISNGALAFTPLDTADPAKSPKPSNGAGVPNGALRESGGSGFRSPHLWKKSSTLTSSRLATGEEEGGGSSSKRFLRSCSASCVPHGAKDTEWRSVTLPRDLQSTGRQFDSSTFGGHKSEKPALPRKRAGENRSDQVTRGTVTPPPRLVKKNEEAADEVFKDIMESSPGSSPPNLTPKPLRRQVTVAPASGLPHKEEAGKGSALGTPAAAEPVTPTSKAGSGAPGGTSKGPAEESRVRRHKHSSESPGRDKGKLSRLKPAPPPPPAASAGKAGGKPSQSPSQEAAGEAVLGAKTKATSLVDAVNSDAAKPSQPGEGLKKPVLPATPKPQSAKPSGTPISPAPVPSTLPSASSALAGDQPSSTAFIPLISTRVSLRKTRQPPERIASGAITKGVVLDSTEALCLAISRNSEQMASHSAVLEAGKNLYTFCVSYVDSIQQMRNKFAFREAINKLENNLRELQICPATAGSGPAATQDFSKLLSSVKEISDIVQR

SMILES	ΔTm [1]	ΔTm [2]	ΔTm [3]	ΔTm [4]	ΔTm [5]	ΔTm [6]	ΔTm [7]	ΔTm [8]
CC(=O)N[C@@H](Cc1ccc(O)cc1)C(=O)N[C@H](C(=O)N[C@@H](C)C(=O)N[C@@H](CC(=O)O)C(=O)CCl)C(C)C	0.08 °C	-2.91 °C	-0.27 °C	0.22 °C	-1.19 °C	-0.01 °C	-1.19 °C	-1.17 °C
COc1cc2c(cc1-c1c(C)noc1C)[nH]c1nc(C)nc(-c3ccnc4ccccc34)c12	0.56 °C	11.5 °C	-0.3 °C	-0.15 °C	0.97 °C	0.15 °C	-2.62 °C	-0.1 °C
C/C=C1\NC(=O)[C@H]2CSSCC/C=C/[C@H](CC(=O)N[C@H](C(C)C)C(=O)N2)OC(=O)[C@H](C(C)C)NC1=O	-1.22 °C	-2.72 °C	-0.96 °C	-0.77 °C	-0.05 °C	-6.13 °C	-0.48 °C	0.22 °C
O=C(c1cc(Cc2n[nH]c(=O)c3ccccc23)ccc1F)N1CCN(C(=O)C2CC2)CC1	0.22 °C	15.7 °C	0.66 °C	-0.42 °C	-4.34 °C	0.4 °C	-2.14 °C	-1.81 °C
Nc1ccccc1NC(=O)CCCCCC(=O)Nc1ccccc1	0.27 °C	-2.09 °C	0.5 °C	0.04 °C	-0.05 °C	0.2 °C	-0.94 °C	-0.62 °C
Cc1ccc2[nH]c3c(c2c1)CCCC3C(N)=O (stereo unspecified)	0.45 °C	-2.26 °C	0.06 °C	-0.29 °C	-0.37 °C	0.52 °C	-2.14 °C	-1.11 °C
C[C@@H](Oc1ccc(S(C)(=O)=O)cc1C(=O)N1C[C@@H]2C[C@]2(c2cc(C(F)(F)F)on2)C1)C(F)(F)F	0.62 °C	-3.24 °C	0.09 °C	-0.17 °C	-0.39 °C	0.07 °C	-2.51 °C	0.43 °C
O=C(O)c1cccc(-c2ccc(-c3cn(C(=O)N4CCCCC4Cc4ccccc4)nn3)cc2)c1 (stereo unspecified)	-0.1 °C	-2.23 °C	-0.87 °C	-4.82 °C	-4.03 °C	0.56 °C	-3.62 °C	-0.34 °C
O=C(c1cc(O)c(O)c([N+](=O)[O-])c1)c1ccccc1F	0.42 °C	-1.18 °C	0.1 °C	0.37 °C	0.05 °C	0.25 °C	-1.23 °C	0.61 °C
Nc1nc2cc(CC[C@H]3C[C@@H](n4ccc5c(N)ncnc54)[C@H](O)[C@@H]3O)ccc2cc1Br	2.92 °C	-1.76 °C	-4.38 °C	4.13 °C	-8.32 °C	-17 °C	-10 °C	-0.53 °C
Cn1c(=O)c2c(nc(N3CCNCC3)n2Cc2nnc(-c3ccc(Cl)c(Cl)c3)o2)n(C)c1=O	0.59 °C	-3.55 °C	0.01 °C	0.33 °C	-0.89 °C	0.1 °C	-0.39 °C	-0.46 °C
O=C(Nc1c(Cl)cncc1Cl)c1ccc(OC(F)F)c(OCC2CC2)c1	0.75 °C	-3.16 °C	0.32 °C	-0.3 °C	0.27 °C	0.36 °C	-2.31 °C	2.4 °C
NC(=O)C1CCCc2c1[nH]c1ccc(Cl)cc21 (stereo unspecified)	0.6 °C	-2.56 °C	0.2 °C	-0.38 °C	0.62 °C	0.17 °C	-0.98 °C	-0.37 °C
C=CCc1cccc(CNc2nc3ccccc3n2CCC)c1O	0.28 °C	-1.55 °C	0.45 °C	0.21 °C	0.95 °C	0.22 °C	-1.56 °C	0.59 °C
CC(=O)N[C@@H](CC(C)C)C(=O)N[C@@H](CCC(=O)O)C(=O)N[C@H](C(=O)N[C@H](C=O)CC(=O)O)C(C)C (Ac-LEVD-aldehyde)	0.2 °C	-2.55 °C	-0.57 °C	0.25 °C	-2.05 °C	-0.12 °C	-1.87 °C	-2.52 °C
Cc1ccc2c(c1)nc(/C=C/c1cccc3cccnc13)n2-c1cccc(OCCCN2CCN(C)CC2)c1	0.62 °C	-5.41 °C	-0.28 °C	-0.14 °C	-0.72 °C	0.14 °C	-2.49 °C	1.41 °C
COc1ncc(C)cc1CC[C@@](O)(CC(=O)O)C(=O)O	0.5 °C	-1.94 °C	0.22 °C	-0.36 °C	0.4 °C	0.35 °C	-1.39 °C	-0.23 °C
O=C1/C(=N/Nc2ccc(S(=O)(=O)O)cc2)C(c2ccc([N+](=O)[O-])cc2)=NN1c1ccccc1	1.16 °C	-0.38 °C	-0.28 °C	0.56 °C	-2.61 °C	0 °C	-0.73 °C	-0.32 °C
Nc1ncnc2nc(-c3ccc(N4CCOCC4)nc3)cc(-c3cccc(Br)c3)c12	4.32 °C	-3.54 °C	0.07 °C	2.63 °C	-0.95 °C	-0.25 °C	0.37 °C	0.24 °C
C[C@H]1CCCN1Cc1nc2cc(NC(=O)c3ccc4c(cnn4C)c3)ccc2[nH]1	2.18 °C	-0.92 °C	0.64 °C	0.92 °C	-0.87 °C	0.27 °C	-0.14 °C	-0.88 °C
c1ccc(Cn2c(-c3ccc(OC[C@H](C4CCNCC4)n4c(-c5ccccc5)nc5ccccc54)cc3)nc3ccccc32)cc1	-1.84 °C	-6.29 °C	-1.5 °C	-0.34 °C	-3.92 °C	0 °C	0 °C	-1.18 °C
CCCCOc1c(OC)cc(C(=O)NCC2(N(C)C)CCOCC2)cc1OC	0.07 °C	0.11 °C	0.02 °C	-0.36 °C	-1.71 °C	0.03 °C	-2.39 °C	-0.41 °C

Source: ChEMBL document CHEMBL5724796, “Tm Shift (DSF) assay results for EUbOPEN Chemogenomics Library” (2024)
